Sampled rows, rich in hits. Any-hit rate of the full collection: about 22%.
CYP2C9 activ – activators of human CYP2C9; recombinant CYP2C9, luciferin-H conversion, luminescence; hits give high values; factor 1 = untreated enzyme, 0 = blocked; hit rate 1.4% among 96,000; AID 1024; activation factor at 5 µM;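 active = activation factor of 2 or more for CYP2C9 at a 5 µM dose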;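 note: 0 = sulfaphenazole-blocked wells and 1 = vehicle-only wells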
Measles CPE – protection of cells from measles virus | Measles virus-infected cells, CPE protection, absorbance | protection (pct of control), % at 4 µM | hit rate 1.5% among 140,000; in the data active = protection mostly above about 24%, no sharp cut-off; inactive = mostly below about 26%
CYP2C19 activ – activators of human cytochrome P450 2C19 | activation factor at 5 µM | recombinant CYP2C19, luciferin-H EGE luminescence; hits give high values; 0 = fully inhibited enzyme, 1 = untreated enzyme | 96,000 tested, under 10 active;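 active = activation factor of at least 2 at 5 µM in the primary screen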;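 note: 0 = wells with 2.5 mM tranylcypromine and 1 = vehicle-only wells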
Target sequence (P33261 whole entry, looked up): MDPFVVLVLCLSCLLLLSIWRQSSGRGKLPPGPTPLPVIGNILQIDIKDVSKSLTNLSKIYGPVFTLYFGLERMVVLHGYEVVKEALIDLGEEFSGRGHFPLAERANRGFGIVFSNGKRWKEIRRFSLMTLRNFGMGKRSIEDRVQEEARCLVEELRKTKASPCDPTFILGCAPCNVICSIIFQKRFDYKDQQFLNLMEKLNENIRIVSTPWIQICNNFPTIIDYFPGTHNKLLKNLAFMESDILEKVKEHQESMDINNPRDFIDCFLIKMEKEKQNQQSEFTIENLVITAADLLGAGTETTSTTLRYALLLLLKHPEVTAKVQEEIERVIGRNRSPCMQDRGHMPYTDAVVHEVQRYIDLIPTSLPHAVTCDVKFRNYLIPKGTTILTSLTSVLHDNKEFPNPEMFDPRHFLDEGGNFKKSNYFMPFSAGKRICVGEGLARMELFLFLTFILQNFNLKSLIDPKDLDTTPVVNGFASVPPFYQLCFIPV
CYP2C9 inhib – human CYP2C9 inhibition. P11712. CYP2C9 Supersomes, luciferin-H conversion, luminescence. inhibition, % at 5 µM. hit rate 20% among 96,000. AID 777;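 active = blocking of liver enzyme CYP2C9 beyond about 50% at 5 µM, limit read from the data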
CYP2C19 inh – inhibitors of human CYP2C19 | hit rate 21% among 96,000 | AID 778 | P33261 | CYP2C19 Supersomes, luciferin-H EGE luminescence, 30 min | inhibition, % at 5 µM;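 active = CYP2C19 inhibition above a set limit at 5 µM in the primary screen, cut at about 50% in these data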;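 note: plate controls were negative control wells for no effect and 2.5 mM tranylcypromine positive control for full effect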
* = called active by the depositor; . = no result given.

SMILES	CYP2C9 activ	Measles CPE	CYP2C19 activ	CYP2C9 inhib	CYP2C19 inh
CCOc1ccc2nc(NS(=O)(=O)Cc3ccccc3)sc2c1	0	6	0.2	96*	77*
CN(CC(=O)Nc1ccccc1C(F)(F)F)C(=O)COc1ncnc2sccc12	.	6	.	.	.
O=C(OC(C(=O)NC1CCCC1)c1ccccc1F)c1ccco1 (configuration not stated)	0.3	13	0.5	69*	48
CC1CN(C(=O)Nc2ccccc2)c2ccccc2-[n+]2ccsc21 (configuration not stated)	.	12	.	.	.
O=C(NCCO)c1cccc(Cl)c1	0.8	3	0.8	19	18
O=C(CSc1nnc(CNc2ccc(F)cc2)n1Cc1ccccc1)NCc1ccccc1	.	27	.	.	.
COc1cccc(C(=O)NCCC2=CCCCC2)c1	0.6	5	0.1	43	93*
CCOC(=O)N1CCN(C(=O)CSc2nnc(COc3ccc(Cl)cc3)o2)CC1	0.8	32	1	24	3
CCOc1ccc(OCC)c(S(=O)(=O)NCc2ccc3c(c2)OCO3)c1	0.1	11	0	92*	100*
Cn1c(NCc2cccc(Br)c2)nc2ccccc21	0.7	3	0.5	31	54*
CCOc1ccc(NC(=O)c2cccs2)c([N+](=O)[O-])c1	1	4	1	3	2
COc1cc(NC(=O)c2cccc(Cl)c2)c(OC)cc1NC(=O)CN1CCOCC1	0.9	73*	1	14	-2
O=C(NCCN1CCOCC1)c1cc2sccc2n1Cc1ccc(F)cc1	0.7	2	0.7	27	31
NC(=O)C1(N2CCCCC2)CCN(CC(=O)Nc2ccccc2Sc2ccccc2)CC1	0.5	11	0.2	50	79*
S=c1oc(-c2ccncc2)nn1CCc1ccncc1	0.1	20	0	85*	99*
Cc1nc2c(C(=O)NCc3ccco3)cnn2c(C)c1Cc1ccc(F)cc1Cl	1	43	0.9	4	14
O=C(Nc1nccs1)C1CC(=O)N(c2ccccc2Cl)C1 (configuration not stated)	1	5	1	3	4
COc1ccccc1Oc1cc(F)nc(N)n1	1.4	1	0.8	-43	20
O=C(/C=C/c1ccccc1)N/C(=C/c1ccccc1)C(=O)Nc1ccc(C(=O)O)cc1	.	8	.	.	.
O=C(Nn1c(-c2ccc(F)cc2)nc2ccccc2c1=O)C1CCCCC1	0.4	21	0.5	64*	45
CCOC(=O)c1cccc(NS(=O)(=O)c2ccc(NC(C)=O)cc2)c1	0	16	0	98*	100*
c1ccc2[nH]c(CSc3nc4ccccc4o3)nc2c1	0.3	9	0	70*	100*
CCS(=O)(=O)C(=C1Nc2ccccc2N1)S(=O)(=O)CC	.	4	.	.	.
c1ccc(-c2csc(-n3cnnn3)n2)cc1	0.9	4	0.4	12	62*
COc1cccc(C=NCC(C)N=Cc2cccc(OC)c2O)c1O (configuration not stated)	.	20	.	.	.
SMILES	CYP2C9 activ	Measles CPE	CYP2C19 activ	CYP2C9 inhib	CYP2C19 inh
CCOc1ccc(N2C(=O)c3ccccc3C2O)cc1 (configuration not stated)	1.2	9	1	-17	0
CCCCSc1nn[nH]n1	1	4	1	1	3
CCC(C)[C@@H](C(=O)NCC1CCC(C(=O)O)CC1)n1nnc2ccccc2c1=O (some centres not stated)	0.8	6	0.6	22	35
C=CCOn1c(=O)c(-c2ccc(OC)c(OC)c2)[n+]([O-])c2ccccc21	1	9	1.1	1	-6
CC(C)(C)NCC(O)COc1ccccc1C(C)(C)C (configuration not stated)	1.1	4	1	-11	0
Nc1c(NCc2ccccc2)c2ccccc2oc1=O	0.3	3	0	73*	97*
CCSC1=C(C#N)C2(CCCCC2)C(C#N)=C(N)N1	0.2	7	0.4	84*	59*
CCOC(=O)N1CCN(C(=O)C(C)(C)Oc2ccc(Cl)cc2)CC1	0.2	2	0.3	84*	74*
CC1(C)CC(=O)C2=C(C1)NC(=O)CC2c1cc2c(cc1Br)OCO2 (configuration not stated)	0.9	11	0.9	14	15
COc1ccc(N(CC(O)Cn2c(C)nc3ccccc32)S(=O)(=O)c2ccccc2)cc1 (configuration not stated)	.	17	.	.	.
Cc1cc(Cl)ccc1OCC(=O)N/N=C1\CCCc2ccccc21	0.7	3	0.8	30	17
O=C(O)c1cccc(COc2ccc(CO)cc2Cl)c1	0.1	13	0	94*	99*
COC(=O)CN1C(=S)N(Cc2ccccc2)C(=O)C1CC(=O)Nc1ccc(Br)cc1 (configuration not stated)	0.7	9	0.9	28	12
CN1CCC(=NNC(=O)C(=O)NCc2ccccc2)CC1	1.2	2	1.1	-17	-12
COc1ccc(-c2nnc(-c3ccc(N)cc3)o2)cc1	0.2	5	0.9	77*	8
CC(=O)NS(=O)(=O)c1ccc(NC(=O)CCc2ccccc2)cc1	.	8	.	.	.
O=C(Nc1ccc2c(c1)OCO2)C1Cc2ccccc2CN1S(=O)(=O)c1cccs1 (configuration not stated)	0.3	15	0.4	72*	56*
O=C1CCCCC1S(=O)(=O)c1ccccc1 (configuration not stated)	.	5	.	.	.
Cc1ccc2[nH]c(=O)c3cc(C(=O)N(CCCOC(C)C)Cc4ccco4)sc3c2c1	0.4	2	0.6	58*	37
COc1cc(C2C(C#N)=C(N)N(Nc3ccccc3)C3=C2C(=O)CC(C)(C)C3)ccc1OCc1cccc(F)c1 (configuration not stated)	0	7	0.3	96*	68*
COc1cccc2sc(NC(=O)c3ccc(S(=O)(=O)N4CCOCC4)cc3)nc12	0.1	6	0.4	86*	64*
COc1ccc(/C=N/OCC(=O)N2CC3(C)CC2CC(C)(C)C3)cc1 (configuration not stated)	0.9	13	0.7	15	26
COC(=O)c1ccc(NC(=O)CN2CCN(c3cccc(Cl)c3)CC2)cc1	0.2	3	0.4	76*	61*
CCN1c2ccccc2NC2N=C(OC)C(c3ccccc3)C21 (configuration not stated)	1	8	0.8	-1	20
Cc1ccc(OCC(=O)N/N=C2/SCC(=O)N2Cc2ccccc2)cc1	.	21	.	.	.
C=CCn1c(CSCc2ccc(Cl)cc2)nnc1SCC(=O)NCc1ccccc1	0.2	18	0.1	81*	87*
Cc1ccccc1NC(=O)c1cc(N)ccc1N1CCCCC1	0.1	10	0	86*	98*
COc1ccc(OCC(=O)Nn2c(-c3ccc(C)cc3)nc3ccccc3c2=O)cc1	.	13	.	.	.
CCCCn1nnnc1SCC(=O)Nc1ccc(F)cc1	0.3	3	0	71*	97*

Assay outcomes as filed in PubChem BioAssay.
